# ± gives the standard deviation.
# T1: HaloTag-ATRX ADD domain (163-292)
# T1 chain: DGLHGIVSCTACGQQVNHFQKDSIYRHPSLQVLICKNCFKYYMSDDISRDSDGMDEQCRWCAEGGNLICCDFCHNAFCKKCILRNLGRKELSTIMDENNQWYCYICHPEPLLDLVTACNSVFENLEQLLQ
# Experiments:
# Test in all cases: peptide microarray binding signal (635 nm), min-max normalized on array (fraction of array maximum); higher = stronger binding
# Conditions in all cases: peptide region: H3 1-13
# [1] = target: T1, HaloTag-ATRX ADD domain (163-292)
# Procedure: (§1)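 Histone 13-mer peptides were synthesized as cellulose conjugates with a C-terminal 20-atom PEG linker and printed in triplicate on nitrocellulose. The sequence given is the unmodified backbone; PTMs (Kme1/2/3, Kac, Sph/Tph, Rme/Rme2a/Rme2s, Rcit) are listed in the label and the 'peptide modifications' condition. Slides were probed at 4 °C for 1 h with biotin-labelled (HQ)5-HaloTag reader fusions (ATRX-ADD, ING2-PHD) then streptavidin-Alexa647, or with rabbit histone antibodies then anti-rabbit Alexa647. The mean 635 nm signal of the triplicate spots was scaled 0-1 between the lowest and highest values on each array.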
# [2] = target: HaloTag-ING2 PHD (mouse Ing2 200-280)
# Procedure: as §1
# [3] = target: anti-H3K4me3 antibody ab8580
# Procedure: as §1
# [4] = target: anti-H3K9me3 antibody ab8898
# Procedure: as §1
# [5] = peptide modifications: H3R2me2s, binder concentration: 1:2,000 dilution
# [6] = peptide modifications: H3R2me2s, binder concentration: 1:10,000 dilution
# [7] = peptide modifications: H3R2me2s H3T6ph, binder concentration: 1:2,000 dilution
# [8] = peptide modifications: H3R2me2s H3T6ph, binder concentration: 1:10,000 dilution
# [9] = peptide modifications: H3R2me2a, binder concentration: 1:2,000 dilution
# [10] = peptide modifications: H3R2me2a, binder concentration: 1:10,000 dilution
# [11] = peptide modifications: H3R8cit H3K9me2, binder concentration: 1:2,000 dilution
# [12] = peptide modifications: H3R8cit H3K9me2, binder concentration: 1:10,000 dilution
# [13] = peptide modifications: H3R2me2s H3K4me3, binder concentration: 1:2,000 dilution
# [14] = peptide modifications: H3R2me2s H3K4me3, binder concentration: 1:10,000 dilution
# [15] = peptide modifications: H3R2me2a H3T3ph, binder concentration: 1:2,000 dilution
# [16] = peptide modifications: H3R2me2a H3T3ph, binder concentration: 1:10,000 dilution
# [17] = peptide modifications: H3R2me2a H3T6ph, binder concentration: 1:2,000 dilution
# [18] = peptide modifications: H3R2me2a H3T6ph, binder concentration: 1:10,000 dilution
# [19] = peptide modifications: H3R2me2a H3K9me2, binder concentration: 1:2,000 dilution
# [20] = peptide modifications: H3R2me2a H3K9me2, binder concentration: 1:10,000 dilution
# [21] = peptide modifications: H3R2me2a H3K9me3, binder concentration: 1:2,000 dilution
# [22] = peptide modifications: H3R2me2a H3K9me3, binder concentration: 1:10,000 dilution
# [23] = peptide modifications: H3R2me2s H3K9me2, binder concentration: 1:2,000 dilution
# [24] = peptide modifications: H3R2me2s H3K9me2, binder concentration: 1:10,000 dilution
binder,measurement,setting,value
ARTKQTARKSTGG [H3 1-13 A Rme2s T K Q T A R K S T G G],peptide microarray binding signal,"[1]; peptide modifications: H3R2me2s, binder concentration: 50 nM",0.00815 ± 0.00015
same,peptide microarray binding signal,"[1]; peptide modifications: H3R2me2s, binder concentration: 500 nM",0.0158 ± 0.0003
same,peptide microarray binding signal,"[2]; peptide modifications: H3R2me2s, binder concentration: 10 nM",0.00424 ± 0.00023
same,peptide microarray binding signal,"[2]; peptide modifications: H3R2me2s, binder concentration: 100 nM",0.0168 ± 0.003
same,peptide microarray binding signal,[3]; [5],0.00153 ± 0.0002
same,peptide microarray binding signal,[3]; [6],0.000799 ± 8.3e-06
same,peptide microarray binding signal,[4]; [5],0.00178 ± 0.00012
same,peptide microarray binding signal,[4]; [6],0.00075 ± 1.6e-05
ARTKQTARKSTGG [H3 1-13 A Rme2s T K Q Tph A R K S T G G],peptide microarray binding signal,"[1]; peptide modifications: H3R2me2s H3T6ph, binder concentration: 50 nM",0.00476 ± 0.00012
same,peptide microarray binding signal,"[1]; peptide modifications: H3R2me2s H3T6ph, binder concentration: 500 nM",0.0109 ± 0.00039
same,peptide microarray binding signal,"[2]; peptide modifications: H3R2me2s H3T6ph, binder concentration: 10 nM",0.002745 ± 2.7e-05
same,peptide microarray binding signal,"[2]; peptide modifications: H3R2me2s H3T6ph, binder concentration: 100 nM",0.0193 ± 0.0028
same,peptide microarray binding signal,[3]; [7],0.000774 ± 1.9e-05
same,peptide microarray binding signal,[3]; [8],0.00097 ± 2e-05
same,peptide microarray binding signal,[4]; [7],0.000876 ± 2.6e-05
same,peptide microarray binding signal,[4]; [8],0.000461
ARTKQTARKSTGG [H3 1-13 A Rme2a T K Q T A R K S T G G],peptide microarray binding signal,"[1]; peptide modifications: H3R2me2a, binder concentration: 50 nM",0.0208 ± 0.00057
same,peptide microarray binding signal,"[1]; peptide modifications: H3R2me2a, binder concentration: 500 nM",0.0355 ± 0.025
same,peptide microarray binding signal,"[2]; peptide modifications: H3R2me2a, binder concentration: 10 nM",0.00889 ± 0.00042
same,peptide microarray binding signal,"[2]; peptide modifications: H3R2me2a, binder concentration: 100 nM",0.0186 ± 0.0037
same,peptide microarray binding signal,[3]; [9],0.0031 ± 0.00032
same,peptide microarray binding signal,[3]; [10],0.0016 ± 7.1e-05
same,peptide microarray binding signal,[4]; [9],0.00127 ± 7.4e-05
same,peptide microarray binding signal,[4]; [10],0.000634
ARTKQTARKSTGG [H3 1-13 A R T K Q T A Rcit Kme2 S T G G],peptide microarray binding signal,"[1]; peptide modifications: H3R8cit H3K9me2, binder concentration: 50 nM",0.0517 ± 0.0042
same,peptide microarray binding signal,"[1]; peptide modifications: H3R8cit H3K9me2, binder concentration: 500 nM",0.0992 ± 0.0018
same,peptide microarray binding signal,"[2]; peptide modifications: H3R8cit H3K9me2, binder concentration: 10 nM",0.0235 ± 0.0016
same,peptide microarray binding signal,"[2]; peptide modifications: H3R8cit H3K9me2, binder concentration: 100 nM",0.0428 ± 0.011
same,peptide microarray binding signal,[3]; [11],0.00302 ± 0.00049
same,peptide microarray binding signal,[3]; [12],0.00177 ± 5e-05
same,peptide microarray binding signal,[4]; [11],0.00248 ± 0.00035
same,peptide microarray binding signal,[4]; [12],0.00277 ± 8.7e-05
ARTKQTARKSTGG [H3 1-13 A Rme2s T Kme3 Q T A R K S T G G],peptide microarray binding signal,"[1]; peptide modifications: H3R2me2s H3K4me3, binder concentration: 50 nM",0.00893 ± 9.3e-05
same,peptide microarray binding signal,"[1]; peptide modifications: H3R2me2s H3K4me3, binder concentration: 500 nM",0.0273 ± 0.0066
same,peptide microarray binding signal,"[2]; peptide modifications: H3R2me2s H3K4me3, binder concentration: 10 nM",0.0555 ± 0.0092
same,peptide microarray binding signal,"[2]; peptide modifications: H3R2me2s H3K4me3, binder concentration: 100 nM",0.0641 ± 0.027
same,peptide microarray binding signal,[3]; [13],0.674 ± 0.053
same,peptide microarray binding signal,[3]; [14],0.326 ± 0.034
same,peptide microarray binding signal,[4]; [13],0.228 ± 0.057
same,peptide microarray binding signal,[4]; [14],0.113 ± 0.034
ARTKQTARKSTGG [H3 1-13 A Rme2a Tph K Q T A R K S T G G],peptide microarray binding signal,"[1]; peptide modifications: H3R2me2a H3T3ph, binder concentration: 50 nM",0.00567 ± 0.00034
same,peptide microarray binding signal,"[1]; peptide modifications: H3R2me2a H3T3ph, binder concentration: 500 nM",0.0135 ± 0.00068
same,peptide microarray binding signal,"[2]; peptide modifications: H3R2me2a H3T3ph, binder concentration: 10 nM",0.00501 ± 0.00013
same,peptide microarray binding signal,"[2]; peptide modifications: H3R2me2a H3T3ph, binder concentration: 100 nM",0.00737 ± 0.00044
same,peptide microarray binding signal,[3]; [15],0.00262 ± 0.00056
same,peptide microarray binding signal,[3]; [16],0.00434 ± 0.00077
same,peptide microarray binding signal,[4]; [15],0.000755 ± 0.00011
same,peptide microarray binding signal,[4]; [16],0.000577 ± 6.2e-06
ARTKQTARKSTGG [H3 1-13 A Rme2a T K Q Tph A R K S T G G],peptide microarray binding signal,"[1]; peptide modifications: H3R2me2a H3T6ph, binder concentration: 50 nM",0.00602 ± 7.4e-05
same,peptide microarray binding signal,"[1]; peptide modifications: H3R2me2a H3T6ph, binder concentration: 500 nM",0.015 ± 0.0011
same,peptide microarray binding signal,"[2]; peptide modifications: H3R2me2a H3T6ph, binder concentration: 10 nM",0.00549 ± 0.00043
same,peptide microarray binding signal,"[2]; peptide modifications: H3R2me2a H3T6ph, binder concentration: 100 nM",0.00964 ± 0.0013
same,peptide microarray binding signal,[3]; [17],0.00198 ± 0.00026
same,peptide microarray binding signal,[3]; [18],0.0032 ± 0.00025
same,peptide microarray binding signal,[4]; [17],0.00112 ± 3.5e-05
same,peptide microarray binding signal,[4]; [18],0.000923 ± 1.9e-05
ARTKQTARKSTGG [H3 1-13 A Rme2a T K Q T A R Kme2 S T G G],peptide microarray binding signal,"[1]; peptide modifications: H3R2me2a H3K9me2, binder concentration: 50 nM",0.169 ± 0.018
same,peptide microarray binding signal,"[1]; peptide modifications: H3R2me2a H3K9me2, binder concentration: 500 nM",0.197 ± 0.0079
same,peptide microarray binding signal,"[2]; peptide modifications: H3R2me2a H3K9me2, binder concentration: 10 nM",0.06 ± 0.00075
same,peptide microarray binding signal,"[2]; peptide modifications: H3R2me2a H3K9me2, binder concentration: 100 nM",0.0848 ± 0.012
same,peptide microarray binding signal,[3]; [19],0.0133 ± 0.0025
same,peptide microarray binding signal,[3]; [20],0.0229 ± 0.0084
same,peptide microarray binding signal,[4]; [19],0.0303 ± 0.0053
same,peptide microarray binding signal,[4]; [20],0.0191 ± 0.0015
ARTKQTARKSTGG [H3 1-13 A Rme2a T K Q T A R Kme3 S T G G],peptide microarray binding signal,"[1]; peptide modifications: H3R2me2a H3K9me3, binder concentration: 50 nM",0.553 ± 0.21
same,peptide microarray binding signal,"[1]; peptide modifications: H3R2me2a H3K9me3, binder concentration: 500 nM",0.325 ± 0.0057
same,peptide microarray binding signal,"[2]; peptide modifications: H3R2me2a H3K9me3, binder concentration: 10 nM",0.0188 ± 0.00063
same,peptide microarray binding signal,"[2]; peptide modifications: H3R2me2a H3K9me3, binder concentration: 100 nM",0.0327 ± 0.0029
same,peptide microarray binding signal,[3]; [21],0.0294 ± 0.003
same,peptide microarray binding signal,[3]; [22],0.0254 ± 0.0048
same,peptide microarray binding signal,[4]; [21],0.328 ± 0.013
same,peptide microarray binding signal,[4]; [22],0.254 ± 0.069
ARTKQTARKSTGG [H3 1-13 A Rme2s T K Q T A R Kme2 S T G G],peptide microarray binding signal,"[1]; peptide modifications: H3R2me2s H3K9me2, binder concentration: 50 nM",0.0159 ± 0.001
same,peptide microarray binding signal,"[1]; peptide modifications: H3R2me2s H3K9me2, binder concentration: 500 nM",0.0381 ± 0.00096
same,peptide microarray binding signal,"[2]; peptide modifications: H3R2me2s H3K9me2, binder concentration: 10 nM",0.0245 ± 0.00098
same,peptide microarray binding signal,"[2]; peptide modifications: H3R2me2s H3K9me2, binder concentration: 100 nM",0.0463 ± 0.005
same,peptide microarray binding signal,[3]; [23],0.0401 ± 0.0015
same,peptide microarray binding signal,[3]; [24],0.0397 ± 0.0042
same,peptide microarray binding signal,[4]; [23],0.0557 ± 0.0055
same,peptide microarray binding signal,[4]; [24],0.0282 ± 0.0014
